# Source: paper PMC7862700, “An all-to-all approach to the identification of sequence-specific readers for epigenetic DNA modifications on cytosine”
# Assays:
# Experiment in all cases: DAPPL (digital affinity profiling via proximity ligation, sequencing); 10 mM Tris-HCl pH 7.5, 50 mM NaCl, 1 mM DTT, 4% glycerol, room temperature, 30 min; GST-TFs on glutathione beads, 16-mer random dsDNA library, 0.1% formaldehyde crosslink after washing; high values mean tight binding
# Conditions in all cases: protein: recombinant; tags: N-terminal GST; dsDNA, one strand shown
# FLI1 = target: T1, FLI1 (Homo sapiens, UniProt Q01543 1-452)
# T1 sequence: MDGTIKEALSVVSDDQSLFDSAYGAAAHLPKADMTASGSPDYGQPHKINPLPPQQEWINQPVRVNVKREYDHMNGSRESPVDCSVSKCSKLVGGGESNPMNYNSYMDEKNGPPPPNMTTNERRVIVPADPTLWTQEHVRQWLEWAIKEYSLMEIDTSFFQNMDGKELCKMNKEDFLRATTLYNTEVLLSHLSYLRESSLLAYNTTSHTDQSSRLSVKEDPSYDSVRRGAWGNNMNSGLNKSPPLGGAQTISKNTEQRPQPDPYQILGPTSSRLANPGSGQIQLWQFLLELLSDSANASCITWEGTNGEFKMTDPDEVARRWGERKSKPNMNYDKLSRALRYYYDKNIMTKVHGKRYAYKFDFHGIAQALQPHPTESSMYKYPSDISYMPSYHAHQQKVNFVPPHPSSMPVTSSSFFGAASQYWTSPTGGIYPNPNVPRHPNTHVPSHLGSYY
# Procedure, shortened: (§1)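 Human transcription factors carrying a GST fusion were produced in yeast, bound to glutathione beads, tagged with DNA barcodes and pooled together with a tag-only sample. Each pool was held with 200 nmole of a random double-stranded 16-mer DNA library in Tris/NaCl/DTT/glycerol buffer for 30 min at room temperature, then washed, crosslinked in 0.1% formaldehyde, proximity-ligated with BsaI/T4 ligase (1 h, 37 °C), PCR-amplified and sequenced on an Illumina NextSeq500. Binding signal is the read frequency of each hexamer for a given factor divided by its frequency in the tag-only sample.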
# ELK1 = target: T2, ELK1 (Homo sapiens, UniProt P19419 1-428)
# T2 sequence: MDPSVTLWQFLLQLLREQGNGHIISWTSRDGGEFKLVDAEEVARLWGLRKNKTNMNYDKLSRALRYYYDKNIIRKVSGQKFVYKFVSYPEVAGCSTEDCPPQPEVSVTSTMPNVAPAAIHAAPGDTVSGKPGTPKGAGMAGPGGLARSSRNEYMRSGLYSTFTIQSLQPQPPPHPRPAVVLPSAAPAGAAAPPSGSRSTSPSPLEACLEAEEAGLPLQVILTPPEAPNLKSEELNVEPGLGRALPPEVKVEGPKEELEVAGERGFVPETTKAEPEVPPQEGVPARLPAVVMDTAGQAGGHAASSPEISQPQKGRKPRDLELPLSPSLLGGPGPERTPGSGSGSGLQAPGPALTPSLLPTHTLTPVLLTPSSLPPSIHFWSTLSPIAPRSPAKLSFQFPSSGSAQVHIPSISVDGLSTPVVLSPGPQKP
# Procedure, shortened: as §1
# GABPA = target: T3, GABPA (Homo sapiens, UniProt Q06546 1-454)
# T3 sequence: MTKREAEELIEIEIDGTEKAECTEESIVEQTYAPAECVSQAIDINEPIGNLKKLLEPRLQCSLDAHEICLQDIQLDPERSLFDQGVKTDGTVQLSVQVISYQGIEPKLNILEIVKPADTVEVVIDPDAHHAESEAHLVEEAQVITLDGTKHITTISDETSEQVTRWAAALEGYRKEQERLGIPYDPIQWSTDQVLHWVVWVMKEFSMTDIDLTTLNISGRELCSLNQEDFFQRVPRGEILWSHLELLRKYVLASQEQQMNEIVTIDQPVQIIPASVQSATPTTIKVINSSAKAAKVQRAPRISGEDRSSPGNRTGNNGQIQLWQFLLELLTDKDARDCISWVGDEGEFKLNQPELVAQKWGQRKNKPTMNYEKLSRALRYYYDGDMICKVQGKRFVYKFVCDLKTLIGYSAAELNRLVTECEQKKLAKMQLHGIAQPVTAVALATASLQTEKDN
# Procedure, shortened: as §1
# ERG = target: T4, ERG (Homo sapiens, UniProt P11308 1-479)
# T4 sequence: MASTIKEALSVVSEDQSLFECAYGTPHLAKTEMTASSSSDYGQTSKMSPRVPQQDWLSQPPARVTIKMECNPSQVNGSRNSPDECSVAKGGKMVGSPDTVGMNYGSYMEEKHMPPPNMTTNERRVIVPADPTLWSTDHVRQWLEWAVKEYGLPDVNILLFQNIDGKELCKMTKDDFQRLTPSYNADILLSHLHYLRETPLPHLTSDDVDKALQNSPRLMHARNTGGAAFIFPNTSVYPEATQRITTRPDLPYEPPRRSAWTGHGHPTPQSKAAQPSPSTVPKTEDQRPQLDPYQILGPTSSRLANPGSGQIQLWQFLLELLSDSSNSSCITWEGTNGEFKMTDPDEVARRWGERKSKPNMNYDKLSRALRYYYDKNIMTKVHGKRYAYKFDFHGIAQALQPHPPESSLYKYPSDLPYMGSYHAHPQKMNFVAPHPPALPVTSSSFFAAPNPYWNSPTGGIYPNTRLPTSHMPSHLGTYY
# Procedure, shortened: as §1
# EHF = target: T5, EHF (Homo sapiens, UniProt Q9NZC4 1-300)
# T5 sequence: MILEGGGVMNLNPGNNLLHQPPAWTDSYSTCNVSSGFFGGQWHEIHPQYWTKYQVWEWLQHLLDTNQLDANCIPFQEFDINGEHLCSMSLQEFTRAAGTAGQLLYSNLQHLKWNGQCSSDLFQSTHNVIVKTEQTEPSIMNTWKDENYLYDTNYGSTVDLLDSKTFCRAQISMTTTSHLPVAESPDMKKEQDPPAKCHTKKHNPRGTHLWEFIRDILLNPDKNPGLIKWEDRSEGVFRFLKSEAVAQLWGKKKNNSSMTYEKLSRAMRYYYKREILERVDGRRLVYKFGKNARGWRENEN
# Procedure, shortened: as §1
# SPI1 = SPI1 (Homo sapiens, UniProt P17947 1-270)
# Procedure, shortened: as §1
# SPIB = SPIB (Homo sapiens, UniProt Q01892 1-262)
# Chain of SPIB (Q01892 whole entry): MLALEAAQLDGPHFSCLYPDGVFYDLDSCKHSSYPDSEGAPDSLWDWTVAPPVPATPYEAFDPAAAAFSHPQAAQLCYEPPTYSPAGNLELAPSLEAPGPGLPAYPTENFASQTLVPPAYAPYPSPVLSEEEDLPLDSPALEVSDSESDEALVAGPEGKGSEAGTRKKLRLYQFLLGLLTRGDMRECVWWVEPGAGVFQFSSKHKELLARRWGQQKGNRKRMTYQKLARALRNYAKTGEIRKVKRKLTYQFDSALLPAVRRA
# Procedure, shortened: as §1
# FEV = target: T6, FEV (Homo sapiens, UniProt Q99581 1-238)
# T6 sequence: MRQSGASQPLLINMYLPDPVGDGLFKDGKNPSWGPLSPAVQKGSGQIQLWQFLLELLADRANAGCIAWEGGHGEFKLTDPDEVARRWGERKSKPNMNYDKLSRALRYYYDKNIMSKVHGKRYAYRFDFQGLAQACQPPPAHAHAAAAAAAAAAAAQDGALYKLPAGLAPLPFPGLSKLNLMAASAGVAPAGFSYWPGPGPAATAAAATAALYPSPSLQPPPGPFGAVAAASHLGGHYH
# Procedure, shortened: as §1
# ETV5 = ETV5 (Homo sapiens, UniProt P41161 1-510)
# Chain of ETV5 (P41161 whole entry): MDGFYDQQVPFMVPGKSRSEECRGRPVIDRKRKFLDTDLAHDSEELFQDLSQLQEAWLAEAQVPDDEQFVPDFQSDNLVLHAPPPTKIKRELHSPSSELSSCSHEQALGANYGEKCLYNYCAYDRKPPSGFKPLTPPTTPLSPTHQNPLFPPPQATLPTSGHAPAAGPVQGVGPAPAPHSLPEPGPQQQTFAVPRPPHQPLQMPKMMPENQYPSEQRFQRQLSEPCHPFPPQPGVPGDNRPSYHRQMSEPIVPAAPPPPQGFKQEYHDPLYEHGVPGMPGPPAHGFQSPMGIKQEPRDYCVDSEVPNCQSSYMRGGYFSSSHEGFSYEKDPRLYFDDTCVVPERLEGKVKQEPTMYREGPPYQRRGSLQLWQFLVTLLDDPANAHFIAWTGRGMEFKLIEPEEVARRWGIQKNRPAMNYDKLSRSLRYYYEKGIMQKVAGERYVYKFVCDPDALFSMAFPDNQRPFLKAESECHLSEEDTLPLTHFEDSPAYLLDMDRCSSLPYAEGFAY
# Procedure, shortened: as §1
# SPIC = target: T7, SPIC (Homo sapiens, UniProt Q8N5J4 1-248)
# T7 sequence: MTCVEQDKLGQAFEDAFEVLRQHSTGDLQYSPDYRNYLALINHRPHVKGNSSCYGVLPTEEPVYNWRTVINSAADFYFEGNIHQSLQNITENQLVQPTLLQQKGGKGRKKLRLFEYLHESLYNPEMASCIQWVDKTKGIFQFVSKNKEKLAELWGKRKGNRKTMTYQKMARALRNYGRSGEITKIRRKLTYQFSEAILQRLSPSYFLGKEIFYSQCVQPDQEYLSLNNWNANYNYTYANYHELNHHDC
# Procedure, shortened: as §1
# ELF4 = ELF4 (Homo sapiens, UniProt Q99607 1-663)
# Chain of ELF4 (Q99607 whole entry): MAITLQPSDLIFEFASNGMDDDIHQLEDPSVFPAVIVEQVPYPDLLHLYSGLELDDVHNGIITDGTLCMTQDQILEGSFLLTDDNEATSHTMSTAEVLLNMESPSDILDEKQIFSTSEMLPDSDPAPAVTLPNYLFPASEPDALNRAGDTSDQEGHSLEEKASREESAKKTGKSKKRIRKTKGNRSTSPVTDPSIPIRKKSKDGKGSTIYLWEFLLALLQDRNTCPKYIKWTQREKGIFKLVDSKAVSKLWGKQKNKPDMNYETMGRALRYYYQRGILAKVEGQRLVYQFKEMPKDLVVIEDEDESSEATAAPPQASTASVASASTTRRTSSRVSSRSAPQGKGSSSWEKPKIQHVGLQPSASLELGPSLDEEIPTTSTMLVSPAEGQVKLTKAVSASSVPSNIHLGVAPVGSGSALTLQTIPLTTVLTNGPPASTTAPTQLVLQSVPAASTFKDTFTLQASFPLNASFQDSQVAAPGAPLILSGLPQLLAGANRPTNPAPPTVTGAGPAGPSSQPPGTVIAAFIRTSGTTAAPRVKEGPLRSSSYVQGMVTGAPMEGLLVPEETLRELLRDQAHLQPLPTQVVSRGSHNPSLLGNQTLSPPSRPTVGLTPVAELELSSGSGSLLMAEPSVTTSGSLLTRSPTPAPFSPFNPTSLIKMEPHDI
# Procedure, shortened: as §1
# ETV1 = ETV1 (Homo sapiens, UniProt P50549 1-477)
# Chain of ETV1 (P50549 whole entry): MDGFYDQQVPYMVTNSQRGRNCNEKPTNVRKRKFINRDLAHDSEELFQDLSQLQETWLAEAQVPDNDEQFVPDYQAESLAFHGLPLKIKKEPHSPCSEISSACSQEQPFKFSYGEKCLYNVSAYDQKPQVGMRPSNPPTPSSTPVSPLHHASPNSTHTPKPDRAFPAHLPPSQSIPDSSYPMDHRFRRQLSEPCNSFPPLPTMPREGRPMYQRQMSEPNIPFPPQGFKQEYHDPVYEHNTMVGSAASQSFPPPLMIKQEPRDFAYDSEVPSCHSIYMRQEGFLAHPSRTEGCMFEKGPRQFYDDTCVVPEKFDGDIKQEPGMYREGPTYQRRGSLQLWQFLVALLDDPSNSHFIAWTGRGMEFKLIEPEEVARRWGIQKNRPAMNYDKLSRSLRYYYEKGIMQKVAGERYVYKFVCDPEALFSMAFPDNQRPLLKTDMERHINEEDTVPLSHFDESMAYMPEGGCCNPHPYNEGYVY
# Procedure, shortened: as §1
# ERF = target: T8, ERF (Homo sapiens, UniProt P50548 1-548)
# T8 sequence: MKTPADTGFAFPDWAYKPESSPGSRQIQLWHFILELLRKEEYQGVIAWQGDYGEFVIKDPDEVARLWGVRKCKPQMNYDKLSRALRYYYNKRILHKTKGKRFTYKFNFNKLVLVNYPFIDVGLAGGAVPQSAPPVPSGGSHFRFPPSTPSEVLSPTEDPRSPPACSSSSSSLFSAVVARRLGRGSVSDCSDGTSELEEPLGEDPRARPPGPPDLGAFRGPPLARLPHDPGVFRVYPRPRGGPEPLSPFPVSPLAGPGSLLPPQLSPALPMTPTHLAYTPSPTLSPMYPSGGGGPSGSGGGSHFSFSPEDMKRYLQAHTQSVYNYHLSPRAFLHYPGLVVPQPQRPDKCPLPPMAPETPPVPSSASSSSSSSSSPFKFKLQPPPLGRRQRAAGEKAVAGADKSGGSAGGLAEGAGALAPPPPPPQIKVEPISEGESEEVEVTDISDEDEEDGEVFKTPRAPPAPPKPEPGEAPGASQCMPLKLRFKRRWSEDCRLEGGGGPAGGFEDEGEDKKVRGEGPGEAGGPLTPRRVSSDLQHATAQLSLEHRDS
# Procedure, shortened: as §1
# ETV3L = target: T9, ETV3L (Homo sapiens, UniProt Q6ZN32 1-361)
# T9 sequence: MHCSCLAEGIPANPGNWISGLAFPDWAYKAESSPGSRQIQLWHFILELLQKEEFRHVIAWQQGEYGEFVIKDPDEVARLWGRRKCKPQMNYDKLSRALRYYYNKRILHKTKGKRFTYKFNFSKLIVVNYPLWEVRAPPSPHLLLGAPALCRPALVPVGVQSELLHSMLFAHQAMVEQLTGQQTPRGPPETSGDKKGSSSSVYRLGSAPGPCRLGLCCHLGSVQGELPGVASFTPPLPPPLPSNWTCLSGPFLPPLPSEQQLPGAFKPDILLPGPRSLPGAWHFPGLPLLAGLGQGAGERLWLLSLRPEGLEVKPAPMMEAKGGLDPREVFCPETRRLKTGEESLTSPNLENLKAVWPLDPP
# Procedure, shortened: as §1
# ETV3 = target: T10, ETV3 (Homo sapiens, UniProt P41162-2 1-143)
# T10 sequence: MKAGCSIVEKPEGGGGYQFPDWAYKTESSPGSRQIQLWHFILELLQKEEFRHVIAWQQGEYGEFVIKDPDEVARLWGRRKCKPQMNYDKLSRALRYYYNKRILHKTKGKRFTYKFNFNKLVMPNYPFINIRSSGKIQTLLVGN
# Procedure, shortened: as §1
# ELF1 = ELF1 (Homo sapiens, UniProt P32519 1-619)
# Chain of ELF1 (P32519 whole entry): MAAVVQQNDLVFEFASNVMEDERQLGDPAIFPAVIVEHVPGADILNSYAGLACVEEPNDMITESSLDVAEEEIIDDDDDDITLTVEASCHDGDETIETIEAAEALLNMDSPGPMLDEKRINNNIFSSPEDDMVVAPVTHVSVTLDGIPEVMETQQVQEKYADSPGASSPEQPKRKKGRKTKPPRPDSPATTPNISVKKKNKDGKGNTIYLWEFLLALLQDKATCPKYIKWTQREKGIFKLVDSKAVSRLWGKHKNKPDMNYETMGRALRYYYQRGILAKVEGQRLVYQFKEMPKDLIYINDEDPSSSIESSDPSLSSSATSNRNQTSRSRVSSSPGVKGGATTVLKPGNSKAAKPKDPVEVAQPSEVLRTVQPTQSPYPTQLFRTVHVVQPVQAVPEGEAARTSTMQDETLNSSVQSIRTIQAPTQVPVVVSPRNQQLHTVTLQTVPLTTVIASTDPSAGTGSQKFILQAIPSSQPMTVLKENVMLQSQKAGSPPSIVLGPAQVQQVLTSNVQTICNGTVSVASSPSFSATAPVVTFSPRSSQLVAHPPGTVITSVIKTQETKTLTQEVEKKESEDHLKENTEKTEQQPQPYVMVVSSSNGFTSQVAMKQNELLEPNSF
# Procedure, shortened: as §1
Sequence,binding signal (FLI1),binding signal (ELK1),binding signal (GABPA),binding signal (ERG),binding signal (EHF),binding signal (SPI1),binding signal (SPIB),binding signal (FEV),binding signal (ETV5),binding signal (SPIC),binding signal (ELF4),binding signal (ETV1),binding signal (ERF),binding signal (ETV3L),binding signal (ETV3),binding signal (ELF1)
CCGATG,"1.07 fold enrichment (6-mer frequency, TF over GST control)","1.1 fold enrichment (6-mer frequency, TF over GST control)","1.18 fold enrichment (6-mer frequency, TF over GST control)","1.06 fold enrichment (6-mer frequency, TF over GST control)","1.03 fold enrichment (6-mer frequency, TF over GST control)","1.08 fold enrichment (6-mer frequency, TF over GST control)","1.2 fold enrichment (6-mer frequency, TF over GST control)","1.08 fold enrichment (6-mer frequency, TF over GST control)","1.11 fold enrichment (6-mer frequency, TF over GST control)","1.2 fold enrichment (6-mer frequency, TF over GST control)","1.14 fold enrichment (6-mer frequency, TF over GST control)","1.1 fold enrichment (6-mer frequency, TF over GST control)","1.1 fold enrichment (6-mer frequency, TF over GST control)","1.1 fold enrichment (6-mer frequency, TF over GST control)","1.12 fold enrichment (6-mer frequency, TF over GST control)",–
CATCCA,"1.01 fold enrichment (6-mer frequency, TF over GST control)","1.06 fold enrichment (6-mer frequency, TF over GST control)",–,–,–,–,"1 fold enrichment (6-mer frequency, TF over GST control)",–,"1.01 fold enrichment (6-mer frequency, TF over GST control)","1.05 fold enrichment (6-mer frequency, TF over GST control)","1.02 fold enrichment (6-mer frequency, TF over GST control)",–,"1.01 fold enrichment (6-mer frequency, TF over GST control)",–,–,"1.02 fold enrichment (6-mer frequency, TF over GST control)"
